Records with an inconclusive call do not appear. The source made the active and inactive calls. Calls follow the shape of the dose curve; as a rule, active = well fitted curve in the direction sought with a large enough effect; inconclusive = small, poorly fitted or top-dose-only effect, or another doubt; inactive = no such curve, though single readings can be large; an effect the other way counts as inactive or inconclusive.
Key:
[1] = target: ATP-dependent 6-phosphofructokinase (Trypanosoma brucei brucei) (UniProt O15648); test: qHTS Assay to Find Inhibitors of T. brucei phosphofructokinase: hit validation (AID 492961);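 also: luminescence reports ADP formed as PFK phosphorylates fructose-6-phosphate with ATP; % is scaled to controls: 0 for no effect and ±100 for the full control effect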
Method in brief: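 In this biochemical qHTS validation, titrated compounds were tested against 1.25 nM PFK with 0.1 mM ATP and 0.5 mM F6P. Percent activity came from controls lacking or containing enzyme.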

[2] = target: Ubiquitin carboxyl-terminal hydrolase 1 (Homo sapiens) (UniProt O94782); test: Inhibitors of USP1/UAF1: Pilot qHTS (AID 504865);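 also: rhodamine fluorescence freed from ubiquitin-rhodamine substrate followed over time; top concentration of the series differs between compounds; % is scaled to controls: 0 for no effect and ±100 for the full control effect; nearly all actives have a fitted effect of over 35% in size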
Method in brief: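 Kinetic fluorescence assay: 1nM USP1/UAF1, 15 min compound preincubation, then 150nM Ub-Rho; 480/540 nm.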

[3] = target: Luciferin 4-monooxygenase (Photinus pyralis) (UniProt P08659); test: Biochemical firefly luciferase enzyme assay for NPC (AID 624030);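 also: purified P. pyralis luciferase at 10 nM with luciferin and ATP substrate; 0% = DMSO and -100% = full luciferase inhibition by PTC124 control; nearly all actives have a fitted effect of over 70% in size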
Method in brief: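 Direct inhibition of firefly luciferase enzyme (10 nM final, 50 mM Tris Acetate) assessed by luminescence within 5 minutes. Percent activity scaled between DMSO and PTC124 positive control, with concentration-effect curves classified by fit quality and response.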

[4] = S16 Schwann cell viability assay (CellTiter-Glo assay) (AID 624031);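 also: cellular ATP luminescence as a viability measure; plate controls were DMSO-treated cells for no effect and cell-free wells for full effect; nearly all actives have a fitted effect of over 70% in size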
Method in brief: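 Native S16 rat Schwann cells in DMEM/10% FBS without phenol red were incubated overnight, then exposed to compounds for 24 h at 37 °C/5% CO2. Viability was read as ATP luminescence (CellTiter-Glo), normalized to no-cell wells and DMSO (0%).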

[5] = S16 Schwann cell PMP22 intronic element firefly luciferase assay (AID 624032);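 also: plate controls were DMSO for no effect and PTC124 positive control mean for full effect; nearly all actives have a fitted effect of over 30% in size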
Method in brief: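 Luciferase reporter of PMP22 intronic-element expression in stably transfected S16 rat Schwann cells, read by ONE-Glo luminescence after 24 h compound exposure at 37 C. Activity scaled between DMSO (0%) and positive-control PTC124; concentration-effect curves quality-classified.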

[6] = qHTS profiling for inhibitors of Plasmodium falciparum proliferation (AID 504749);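 also: 0% = DMSO vehicle and full inhibition = artemisinin control; nearly all actives have a fitted effect of over 60% in size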; settings: P. falciparum in erythrocytes, SYBR Green DNA, 72 h, at 12.8 µM (top of the series)
Method in brief: (§1)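 In a 72 h erythrocytic culture (37 C, humidified, 5% CO2) at 2.5% hematocrit and 0.3% starting parasitemia, compounds were tested; SYBR Green I in detergent lysis buffer stained parasite DNA overnight.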

3D7 = test: as above; settings: P. falciparum in erythrocytes, SYBR Green DNA, 72 h; series mostly up to 28.7 µM
Method in brief: as §1

7G8 = test: as above; settings: P. falciparum in erythrocytes, SYBR Green DNA, 72 h; series mostly up to 28.7 µM
Method in brief: as §1

AA1029 = test: as above; settings: P. falciparum in erythrocytes, SYBR Green DNA, 72 h; series mostly up to 28.7 µM
Method in brief: as §1

AS120 = test: as above; settings: P. falciparum in erythrocytes, SYBR Green DNA, 72 h; series mostly up to 28.7 µM
Method in brief: as §1

ATS189 = test: as above; settings: P. falciparum in erythrocytes, SYBR Green DNA, 72 h; series mostly up to 28.7 µM
Method in brief: as §1

ATS95 = test: as above; settings: P. falciparum in erythrocytes, SYBR Green DNA, 72 h; series mostly up to 28.7 µM
Method in brief: as §1

C2A = test: as above; settings: P. falciparum in erythrocytes, SYBR Green DNA, 72 h; series mostly up to 28.7 µM
Method in brief: as §1

CP185 = test: as above; settings: P. falciparum in erythrocytes, SYBR Green DNA, 72 h; series mostly up to 28.7 µM
Method in brief: as §1

CP191 = test: as above; settings: P. falciparum in erythrocytes, SYBR Green DNA, 72 h; series mostly up to 28.7 µM
Method in brief: as §1

CP192 = test: as above; settings: P. falciparum in erythrocytes, SYBR Green DNA, 72 h; series mostly up to 28.7 µM
Method in brief: as §1

CP194 = test: as above; settings: P. falciparum in erythrocytes, SYBR Green DNA, 72 h; series mostly up to 28.7 µM
Method in brief: as §1

CP201 = test: as above; settings: P. falciparum in erythrocytes, SYBR Green DNA, 72 h; series mostly up to 28.7 µM
Method in brief: as §1

CP203 = test: as above; settings: P. falciparum in erythrocytes, SYBR Green DNA, 72 h; series mostly up to 28.7 µM
Method in brief: as §1

CP211 = test: as above; settings: P. falciparum in erythrocytes, SYBR Green DNA, 72 h; series mostly up to 28.7 µM
Method in brief: as §1

CP215 = test: as above; settings: P. falciparum in erythrocytes, SYBR Green DNA, 72 h; series mostly up to 28.7 µM
Method in brief: as §1

CP217 = test: as above; settings: P. falciparum in erythrocytes, SYBR Green DNA, 72 h; series mostly up to 28.7 µM
Method in brief: as §1

CP237 = test: as above; settings: P. falciparum in erythrocytes, SYBR Green DNA, 72 h; series mostly up to 28.7 µM
Method in brief: as §1

CP238 = test: as above; settings: P. falciparum in erythrocytes, SYBR Green DNA, 72 h; series mostly up to 28.7 µM
Method in brief: as §1

CP247 = test: as above; settings: P. falciparum in erythrocytes, SYBR Green DNA, 72 h; series mostly up to 28.7 µM
Method in brief: as §1

CP250 = test: as above; settings: P. falciparum in erythrocytes, SYBR Green DNA, 72 h; series mostly up to 28.7 µM
Method in brief: as §1

CP252 = test: as above; settings: P. falciparum in erythrocytes, SYBR Green DNA, 72 h; series mostly up to 28.7 µM
Method in brief: as §1

CP256 = test: as above; settings: P. falciparum in erythrocytes, SYBR Green DNA, 72 h; series mostly up to 28.7 µM
Method in brief: as §1

CP260 = test: as above; settings: P. falciparum in erythrocytes, SYBR Green DNA, 72 h; series mostly up to 28.7 µM
Method in brief: as §1

CP265 = test: as above; settings: P. falciparum in erythrocytes, SYBR Green DNA, 72 h; series mostly up to 28.7 µM
Method in brief: as §1

CP266 = test: as above; settings: P. falciparum in erythrocytes, SYBR Green DNA, 72 h; series mostly up to 28.7 µM
Method in brief: as §1

CP268 = test: as above; settings: P. falciparum in erythrocytes, SYBR Green DNA, 72 h; series mostly up to 28.7 µM
Method in brief: as §1

CP269 = test: as above; settings: P. falciparum in erythrocytes, SYBR Green DNA, 72 h; series mostly up to 28.7 µM
Method in brief: as §1

CP286 = test: as above; settings: P. falciparum in erythrocytes, SYBR Green DNA, 72 h; series mostly up to 28.7 µM
Method in brief: as §1

CP291 = test: as above; settings: P. falciparum in erythrocytes, SYBR Green DNA, 72 h; series mostly up to 28.7 µM
Method in brief: as §1

CP297 = test: as above; settings: P. falciparum in erythrocytes, SYBR Green DNA, 72 h; series mostly up to 28.7 µM
Method in brief: as §1

CP305 = test: as above; settings: P. falciparum in erythrocytes, SYBR Green DNA, 72 h; series mostly up to 28.7 µM
Method in brief: as §1

CP315 = test: as above; settings: P. falciparum in erythrocytes, SYBR Green DNA, 72 h; series mostly up to 28.7 µM
Method in brief: as §1

CP325 = test: as above; settings: P. falciparum in erythrocytes, SYBR Green DNA, 72 h; series mostly up to 28.7 µM
Method in brief: as §1

CP329 = test: as above; settings: P. falciparum in erythrocytes, SYBR Green DNA, 72 h; series mostly up to 28.7 µM
Method in brief: as §1

CP335 = test: as above; settings: P. falciparum in erythrocytes, SYBR Green DNA, 72 h; series mostly up to 28.7 µM
Method in brief: as §1

DFO2036 = test: as above; settings: P. falciparum in erythrocytes, SYBR Green DNA, 72 h; series mostly up to 28.7 µM
Method in brief: as §1

DIV14 = test: as above; settings: P. falciparum in erythrocytes, SYBR Green DNA, 72 h; series mostly up to 28.7 µM
Method in brief: as §1

DIV17 = test: as above; settings: P. falciparum in erythrocytes, SYBR Green DNA, 72 h; series mostly up to 28.7 µM
Method in brief: as §1

DIV30 = test: as above; settings: P. falciparum in erythrocytes, SYBR Green DNA, 72 h; series mostly up to 28.7 µM
Method in brief: as §1

Dd2 = test: as above; settings: P. falciparum in erythrocytes, SYBR Green DNA, 72 h; series mostly up to 28.7 µM
Method in brief: as §1

ECU = test: as above; settings: P. falciparum in erythrocytes, SYBR Green DNA, 72 h; series mostly up to 28.7 µM
Method in brief: as §1

FAB9 = test: as above; settings: P. falciparum in erythrocytes, SYBR Green DNA, 72 h; series mostly up to 28.7 µM
Method in brief: as §1

GB4 = test: as above; settings: P. falciparum in erythrocytes, SYBR Green DNA, 72 h; series mostly up to 28.7 µM
Method in brief: as §1

HB3 = test: as above; settings: P. falciparum in erythrocytes, SYBR Green DNA, 72 h; series mostly up to 28.7 µM
Method in brief: as §1

ICS = test: as above; settings: P. falciparum in erythrocytes, SYBR Green DNA, 72 h; series mostly up to 28.7 µM
Method in brief: as §1

JCK = test: as above; settings: P. falciparum in erythrocytes, SYBR Green DNA, 72 h; series mostly up to 28.7 µM
Method in brief: as §1

N140 = test: as above; settings: P. falciparum in erythrocytes, SYBR Green DNA, 72 h; series mostly up to 28.7 µM
Method in brief: as §1

P93_24 = test: as above; settings: P. falciparum in erythrocytes, SYBR Green DNA, 72 h; series mostly up to 28.7 µM
Method in brief: as §1

P94_40 = test: as above; settings: P. falciparum in erythrocytes, SYBR Green DNA, 72 h; series mostly up to 28.7 µM
Method in brief: as §1

PAD = test: as above; settings: P. falciparum in erythrocytes, SYBR Green DNA, 72 h; series mostly up to 28.7 µM
Method in brief: as §1

PC15 = test: as above; settings: P. falciparum in erythrocytes, SYBR Green DNA, 72 h; series mostly up to 28.7 µM
Method in brief: as §1

PC26 = test: as above; settings: P. falciparum in erythrocytes, SYBR Green DNA, 72 h; series mostly up to 28.7 µM
Method in brief: as §1

PC49 = test: as above; settings: P. falciparum in erythrocytes, SYBR Green DNA, 72 h; series mostly up to 28.7 µM
Method in brief: as §1

SC27B = test: as above; settings: P. falciparum in erythrocytes, SYBR Green DNA, 72 h; series mostly up to 28.7 µM
Method in brief: as §1

TAB109 = test: as above; settings: P. falciparum in erythrocytes, SYBR Green DNA, 72 h; series mostly up to 28.7 µM
Method in brief: as §1

TAB113 = test: as above; settings: P. falciparum in erythrocytes, SYBR Green DNA, 72 h; series mostly up to 28.7 µM
Method in brief: as §1

TAB165 = test: as above; settings: P. falciparum in erythrocytes, SYBR Green DNA, 72 h; series mostly up to 28.7 µM
Method in brief: as §1

W2 = test: as above; settings: P. falciparum in erythrocytes, SYBR Green DNA, 72 h; series mostly up to 28.7 µM
Method in brief: as §1

Sequence of ATP-dependent 6-phosphofructokinase (Trypanosoma brucei brucei) (O15648 whole entry, looked up): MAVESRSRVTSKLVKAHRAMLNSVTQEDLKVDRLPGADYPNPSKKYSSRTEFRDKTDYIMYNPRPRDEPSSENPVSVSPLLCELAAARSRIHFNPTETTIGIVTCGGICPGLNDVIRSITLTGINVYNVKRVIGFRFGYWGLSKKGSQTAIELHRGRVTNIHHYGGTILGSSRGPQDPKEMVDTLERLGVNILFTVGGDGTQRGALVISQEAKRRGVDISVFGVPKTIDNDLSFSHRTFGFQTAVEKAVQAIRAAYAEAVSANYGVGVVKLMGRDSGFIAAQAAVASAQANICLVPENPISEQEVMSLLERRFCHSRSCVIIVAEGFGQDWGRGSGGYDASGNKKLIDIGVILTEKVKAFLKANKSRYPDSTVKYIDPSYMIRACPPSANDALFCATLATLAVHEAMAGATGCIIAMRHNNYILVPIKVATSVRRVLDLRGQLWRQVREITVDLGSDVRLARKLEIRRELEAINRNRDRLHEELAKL
Sequence of Luciferin 4-monooxygenase (Photinus pyralis) (P08659 whole entry, looked up): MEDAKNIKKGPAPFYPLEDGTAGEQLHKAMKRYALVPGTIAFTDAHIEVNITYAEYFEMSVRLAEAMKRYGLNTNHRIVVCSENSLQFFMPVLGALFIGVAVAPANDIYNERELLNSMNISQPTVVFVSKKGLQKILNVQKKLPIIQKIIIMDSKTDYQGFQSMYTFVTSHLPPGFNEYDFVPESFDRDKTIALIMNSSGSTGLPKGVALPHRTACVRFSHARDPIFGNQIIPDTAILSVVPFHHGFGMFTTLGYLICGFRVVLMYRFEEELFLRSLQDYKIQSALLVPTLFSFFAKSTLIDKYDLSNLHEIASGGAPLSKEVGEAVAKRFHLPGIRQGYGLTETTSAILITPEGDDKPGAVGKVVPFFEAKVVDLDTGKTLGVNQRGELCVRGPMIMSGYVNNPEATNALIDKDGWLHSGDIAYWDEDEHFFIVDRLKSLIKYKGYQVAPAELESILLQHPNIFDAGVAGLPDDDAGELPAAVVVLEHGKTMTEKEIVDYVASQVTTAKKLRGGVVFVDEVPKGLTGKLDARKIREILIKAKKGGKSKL
Sequence of Ubiquitin carboxyl-terminal hydrolase 1 (Homo sapiens) (O94782 whole entry, looked up): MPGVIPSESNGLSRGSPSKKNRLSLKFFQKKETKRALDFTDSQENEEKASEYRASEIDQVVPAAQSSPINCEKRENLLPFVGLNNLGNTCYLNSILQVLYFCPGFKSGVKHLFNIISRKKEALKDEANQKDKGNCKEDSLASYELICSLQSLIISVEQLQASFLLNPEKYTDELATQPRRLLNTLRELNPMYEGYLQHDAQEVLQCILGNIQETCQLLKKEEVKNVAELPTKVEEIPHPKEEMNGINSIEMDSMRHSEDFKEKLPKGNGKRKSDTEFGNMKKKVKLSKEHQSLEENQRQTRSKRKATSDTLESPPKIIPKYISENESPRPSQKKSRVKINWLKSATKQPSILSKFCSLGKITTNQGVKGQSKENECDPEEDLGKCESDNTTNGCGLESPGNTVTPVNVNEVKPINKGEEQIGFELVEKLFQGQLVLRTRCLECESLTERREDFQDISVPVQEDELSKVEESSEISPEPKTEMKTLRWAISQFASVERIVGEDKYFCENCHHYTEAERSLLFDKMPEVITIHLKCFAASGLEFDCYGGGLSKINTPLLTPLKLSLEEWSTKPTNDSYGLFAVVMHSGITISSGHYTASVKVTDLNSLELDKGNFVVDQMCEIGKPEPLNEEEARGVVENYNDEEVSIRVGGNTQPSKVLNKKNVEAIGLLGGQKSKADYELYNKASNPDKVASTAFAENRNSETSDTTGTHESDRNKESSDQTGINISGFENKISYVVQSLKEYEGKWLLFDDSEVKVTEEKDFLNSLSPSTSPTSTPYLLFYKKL

C[C@H](O)[C@@H]1C(=O)N2C(C(=O)O)=C(SCCN=CN)C[C@@H]12
inactive: Potency [1] | Potency [2] | Potency [3] | Potency [4] | Potency [5] | activity, negative = inhibition ([6]; parasite line A) 7.64% | activity, negative = inhibition ([6]; parasite line B) 5.5% | Potency (3D7) | Potency (7G8) | Potency (AA1029) | Potency (AS120) | Potency (ATS189) | Potency (ATS95) | Potency (C2A) | Potency (CP185) | Potency (CP191) | Potency (CP192) | Potency (CP194) | Potency (CP201) | Potency (CP203) | Potency (CP211) | Potency (CP215) | Potency (CP217) | Potency (CP237) | Potency (CP238) | Potency (CP247) | Potency (CP250) | Potency (CP252) | Potency (CP256) | Potency (CP260) | Potency (CP265) | Potency (CP266) | Potency (CP268) | Potency (CP269) | Potency (CP286) | Potency (CP291) | Potency (CP297) | Potency (CP305) | Potency (CP315) | Potency (CP325) | Potency (CP329) | Potency (CP335) | Potency (DFO2036) | Potency (DIV14) | Potency (DIV17) | Potency (DIV30) | Potency (Dd2) | Potency (ECU) | Potency (FAB9) | Potency (GB4) | Potency (HB3) | Potency (ICS) | Potency (JCK) | Potency (N140) | Potency (P93_24) | Potency (P94_40) | Potency (PAD) | Potency (PC15) | Potency (PC26) | Potency (PC49) | Potency (SC27B) | Potency (TAB109) | Potency (TAB113) | Potency (TAB165) | Potency (W2)

From PubChem BioAssay (NCATS)
